Experimental data reported in PubChem BioAssay (Tox21).
Results filed as inconclusive are left out. Entries that show only a call come without a potency. Unmarked numbers belong to inactive results. Activity calls are given as the source filed them. Unless noted, calls come from the whole dose curve; as a rule, active = well fitted curve in the direction sought with a large enough effect in the repeat runs; inconclusive = weak or mixed curves; inactive = no such curve, though single readings can be large; an effect the other way counts as inactive or inconclusive.

How the values were obtained:
[1] = qHTS assay to identify small molecule agonists of the vitamin D receptor (VDR) signaling pathway - cell viability counter screen (AID 743224); note: series mostly up to about 63 µM; nearly all actives have a fitted effect of over 50% in size
Outline: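 VDR-bla cells were preincubated 4 h at 37C/5% CO2, then exposed to compounds for 16 h. After the 2 h room-temperature bla FRET read, CellTiter-Glo was added to the same wells and luminescence read after 30 min.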

[2] = qHTS assay to identify small molecule antagonists of the vitamin D receptor (VDR) signaling pathway - cell viability counter screen (AID 743225); note: nearly all actives have a fitted effect of over 50% in size
Outline: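 Luminescent cell viability (CellTiter-Glo) in VDR-bla HEK 293T cells after 16 h compound exposure at 37C in the presence of 3 nM final 1-alpha,25-dihydroxy vitamin D3.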

[3] = qHTS assay to identify small molecule agonists of the NFkB signaling pathway - cell viability counter screen (AID 1159515; calls by dose curve; note: series mostly up to about 61 µM; nearly all actives have a fitted effect of over 55% in size)
Outline: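 NFkB-bla ME-180 cells, 2,000/well, were plated overnight at 37 C, 5% CO2, then exposed to compounds in DMSO for 5 hr. After the bla FRET read, CellTiter-Glo was added to the same wells; luminescence was read after 30 min at room temperature.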

[4] = qHTS assay to identify small molecule agonists of the endoplasmic reticulum stress response signaling pathway (AID 1159516; active = well fitted activation curve with a large enough effect in the signal ratio in the repeat runs, not every such curve was filed as active; the % refers to the signal ratio)
Outline: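 CellSensor ESRE-bla HeLa cells, carrying a beta-lactamase reporter driven by the ER stress response element, were plated overnight and exposed to compounds for 5 hr at 37 C. Reporter activity was read as FRET substrate fluorescence after 2 hr at room temperature.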

[5] = qHTS assay to identify small molecule antagonists of the retinoid-related orphan receptor gamma (ROR-gamma) signaling pathway - cell viability counter screen (AID 1159520); note: nearly all actives have a fitted effect of over 50% in size
Outline: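 Cytotoxicity was read from cellular ATP (CellTiter-Glo luminescence) after 16 hr at 37 C with 1 uM doxycycline induction. The inducer was added 2 hr after compound transfer to Tet-on ROR gamma CHO cells.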

[6] = biological target: Nuclear receptor ROR-gamma (Homo sapiens) (UniProt P51449); experiment: qHTS assay to identify small molecule antagonists of the retinoid-related orphan receptor gamma (ROR-gamma) signaling pathway (AID 1159521;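 note: CHO cells with doxycycline inducible ROR-gamma driving an RORE luciferase reporter; top concentration of the series differs between compounds; nearly all actives have a fitted effect of over 50% in size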)
Outline: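 CHO cells expressing RORγ under a TET-on promoter, luciferase under RORE control. Dox 1 uM final, 16 h; compounds added 2 h prior. Luminescence decrease measured.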

[7] = qHTS assay to identify small molecule agonists of the AP-1 signaling pathway - cell viability counter screen (AID 1159525; calls by dose curve; note: nearly all actives have a fitted effect of over 55% in size)
Outline: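 Luminescent ATP readout (Cell Titer Glo, 30 min RT), normalised to DMSO and tetra n-octyl ammonium bromide controls. Cells were ME-180 AP-1-bla in 0.5% dialyzed FBS Opti-MEM, with a 5 h, 37 °C compound exposure.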

[8] = qHTS assay to identify small molecule agonists of the AP-1 signaling pathway (AID 1159526; calls by dose curve)
[9] = biological target: Retinoic acid receptor RXR-alpha (Homo sapiens) (UniProt P19793); experiment: qHTS assay to identify small molecule agonists of the RXR signaling pathway (AID 1159527; calls by dose curve; note: nearly all actives have a fitted effect of over 35% in size)
Retinoic acid receptor RXR-alpha (Homo sapiens), sequence (P19793 whole entry, looked up): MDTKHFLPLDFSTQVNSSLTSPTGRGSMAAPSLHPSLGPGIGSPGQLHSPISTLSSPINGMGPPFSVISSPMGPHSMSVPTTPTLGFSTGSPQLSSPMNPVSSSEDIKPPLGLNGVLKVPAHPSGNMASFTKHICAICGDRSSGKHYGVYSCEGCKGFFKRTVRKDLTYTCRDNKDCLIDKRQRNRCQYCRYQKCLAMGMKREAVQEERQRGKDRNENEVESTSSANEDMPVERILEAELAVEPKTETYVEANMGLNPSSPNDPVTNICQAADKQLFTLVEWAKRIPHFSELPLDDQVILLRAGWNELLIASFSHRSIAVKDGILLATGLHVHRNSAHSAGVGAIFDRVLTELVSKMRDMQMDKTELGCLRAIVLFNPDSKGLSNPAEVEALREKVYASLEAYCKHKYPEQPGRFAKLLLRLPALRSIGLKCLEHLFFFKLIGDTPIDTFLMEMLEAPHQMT
Outline: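 Beta-lactamase reporter assay, agonist format. Engineered HEK 293T line, charcoal-stripped FBS at 2%, overnight (16 hr) exposure, fluorescence at 460 and 530 nm after 405 nm excitation.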

[10] = qHTS assay to identify small molecule agonists of the RXR signaling pathway - cell viability counter screen (AID 1159529)
Outline: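 Same-well viability check after the LiveBLAzer FRET read: CellTiter-Glo added, luminescence measured after 30 min at room temperature. Reporter HEK 293T cells had been treated with compounds for 16 hr following a 5 hr preincubation.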

[11] = qHTS assay to identify small molecule antagonists of the retinoid acid receptor (RAR) signaling pathway - cell viability counter screen (AID 1159551); note: nearly all actives have a fitted effect of over 35% in size
Outline: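 C3RL4 cells were seeded overnight at 37 C, then treated with compounds plus 1 uM (final) retinol for 6 h at 37 C. Viability was read as ATP by CellTiter-Glo luminescence after 30 min at room temperature.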

[12] = qHTS assay to identify small molecule antagonists of the retinoic acid receptor (RAR) signaling pathway (AID 1159552; note: nearly all actives have a fitted effect of over 50% in size)
Outline: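 Readout: luciferase luminescence, 30 min post-reagent at RT. Setup: C3RL4 RARE reporter cells, compounds plus retinol 1 uM final, 6 hr incubation at 37 C and 5% CO2.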

[13] = qHTS assay to identify small molecule agonists of the retinoic acid receptor (RAR) signaling pathway (AID 1159553); note: potency is the fitted concentration of half-maximal effect
Outline: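 C3RL4 cells carrying a RARE luciferase reporter were plated overnight at 37 C, then exposed to compounds in DMSO for 6 hr at 37 C and 5% CO2. Luminescence was read 30 min after luciferase reagent addition at room temperature.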

[14] = qHTS assay to identify small molecule antagonists of the estrogen related receptor (ERR) signaling pathway from Tox21 library - cell viability counter screen (AID 1224834); note: nearly all actives have a fitted effect of over 30% in size
Outline: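 ERR reporter cells were plated 6 h before compound addition, then exposed to test compounds in DMSO for 17.5 h at 37 C. Viability was read as CellTiter-Fluor fluorescence after a 30-minute incubation at 37 C.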

[15] = biological target: Luciferin 4-monooxygenase (Photinus pyralis) (UniProt P08659); experiment: qHTS assay to identify small molecule inhibitors of firefly luciferase (AID 1224835); note: nearly all actives have a fitted effect of over 25% in size; note: potency is the fitted concentration of half-maximal effect
Luciferin 4-monooxygenase (Photinus pyralis), sequence (P08659 whole entry, looked up): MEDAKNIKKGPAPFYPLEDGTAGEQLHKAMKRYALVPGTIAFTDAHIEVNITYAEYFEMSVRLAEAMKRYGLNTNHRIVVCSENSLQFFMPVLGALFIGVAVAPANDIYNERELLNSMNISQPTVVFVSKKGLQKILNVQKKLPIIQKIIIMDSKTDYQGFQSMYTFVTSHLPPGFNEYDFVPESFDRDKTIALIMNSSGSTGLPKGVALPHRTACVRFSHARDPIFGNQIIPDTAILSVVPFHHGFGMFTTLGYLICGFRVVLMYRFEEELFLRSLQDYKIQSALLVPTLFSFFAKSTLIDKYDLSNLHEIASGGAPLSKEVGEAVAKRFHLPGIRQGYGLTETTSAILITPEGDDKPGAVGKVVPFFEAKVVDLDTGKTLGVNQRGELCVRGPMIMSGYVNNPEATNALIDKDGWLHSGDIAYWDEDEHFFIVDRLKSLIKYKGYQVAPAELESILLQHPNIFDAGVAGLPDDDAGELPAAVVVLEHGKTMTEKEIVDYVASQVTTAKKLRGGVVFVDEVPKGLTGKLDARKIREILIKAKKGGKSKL
Outline: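 Inhibition of purified Photinus luciferase is measured by luminescence. Substrate levels (D-luciferin, ATP) sit at their KM values. Each compound is tested in a concentration series.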

[16] = qHTS assay to identify small molecule agonists of the constitutive androstane receptor (CAR) signaling pathway - cell viability counter screen (AID 1224836); note: series mostly up to about 92 µM; nearly all actives have a fitted effect of over 45% in size
Outline: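 Compound titrations (15 concentrations) went onto HepG2-CYP2B6-hCAR cells 4 h after seeding, alongside PK11195 at a final 0.75 uM; a 23 h, 37 C/5% CO2 incubation preceded CellTiter-Fluor viability measurement.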

[17] = qHTS assay to identify small molecule antagonists of the constitutive androstane receptor (CAR) signaling pathway - cell viability counter screen (AID 1224837); note: series mostly up to about 92 µM; nearly all actives have a fitted effect of over 45% in size
Outline: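 HepG2 cells stably expressing hCAR and a CYP2B6-2.2kb reporter were plated and pre-incubated 4 hr at 37 C/5% CO2, then given compounds at 15 concentrations plus 50 nM CITCO (final). After 23 hr, viability was read by CellTiter-Fluor fluorescence.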

[18] = biological target: Nuclear receptor subfamily 1 group I member 3 (Homo sapiens) (UniProt Q14994); experiment: qHTS assay to identify small molecule antagonists of the constitutive androstane receptor (CAR) signaling pathway (AID 1224838); note: nearly all actives have a fitted effect of over 40% in size
Nuclear receptor subfamily 1 group I member 3 (Homo sapiens), sequence (Q14994 whole entry, looked up): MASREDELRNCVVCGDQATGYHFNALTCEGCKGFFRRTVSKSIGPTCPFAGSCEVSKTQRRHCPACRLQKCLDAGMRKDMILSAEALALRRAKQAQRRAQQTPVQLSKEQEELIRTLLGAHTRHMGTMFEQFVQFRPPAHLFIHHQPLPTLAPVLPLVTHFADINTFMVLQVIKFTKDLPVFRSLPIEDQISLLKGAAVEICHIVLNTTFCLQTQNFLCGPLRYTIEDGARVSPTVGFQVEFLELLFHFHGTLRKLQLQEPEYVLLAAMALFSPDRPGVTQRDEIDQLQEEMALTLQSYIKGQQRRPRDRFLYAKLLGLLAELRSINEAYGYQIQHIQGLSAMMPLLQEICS
Outline: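 HepG2 cells stably co-transfected with hCAR and a CYP2B6-2.2kb luciferase reporter were seeded 4 h before compound addition at 15 concentrations. Cells were stimulated with 50 nM CITCO (final) for 24 h at 37 C; luciferase luminescence was then read.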

[19] = biological target: Nuclear receptor subfamily 1 group I member 3 (Homo sapiens) (UniProt Q14994); experiment: qHTS assay to identify small molecule agonists of the constitutive androstane receptor (CAR) signaling pathway (AID 1224839); note: nearly all actives have a fitted effect of over 15% in size; note: potency is the fitted concentration of half-maximal effect;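 for activation: HepG2 cells stably carrying human CAR and a CYP2B6 luciferase reporter; series mostly up to about 92 µM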
Outline: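 In this screen, CAR-driven CYP2B6 promoter activity is measured by luminescence in HepG2-CYP2B6-hCAR cells after 24 h with test compounds and 0.75 uM PK11195 (final concentration).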

Row | Compound | outcome [1] | outcome [2] | outcome [3] | Potency [4] | outcome [5] | outcome [6] | outcome [7] | Potency [8] | Potency [9] | Potency [10] | outcome [11] | outcome [12] | Potency [13] | outcome [14] | Potency [15] | outcome [16] | outcome [17] | outcome [18] | Potency [19]
1 | O=c1[nH]c(=O)c2cn[nH]c2[nH]1 | inactive | inactive | inactive | inactive | inactive | inactive | inactive | inactive | inactive | inactive | inactive | inactive | inactive | inactive | inactive | inactive | inactive | inactive | inactive
2 | CC/C=C/CCCCCCCCCCOC(C)=O | inactive | inactive | inactive | inactive | inactive | inactive | inactive | inactive | inactive | inactive | inactive | inactive | inactive | inactive | inactive | inactive | inactive | inactive | inactive
3 | CCCc1ccc(O)c(OC)c1 | inactive |  | inactive | inactive | inactive | inactive | inactive | inactive | inactive | inactive | inactive | inactive | inactive | inactive | inactive | inactive | inactive |  | inactive
4 | CC1=C(O)C(=O)CO1 | inactive | inactive | inactive | inactive | inactive | inactive | inactive | inactive | inactive |  | inactive | inactive | inactive | inactive | inactive | inactive | inactive | inactive | inactive
5 | COc1cc(C(=O)NC2CCCNC2)cc(OC)c1OC (stereo not given) | inactive | inactive | inactive | inactive | inactive | inactive | inactive | inactive | inactive |  | inactive | inactive | inactive | inactive | inactive | inactive | inactive | inactive | inactive
6 | Cc1ccc2ccccc2n1 | inactive |  | inactive | inactive | inactive | inactive | inactive | inactive | inactive | inactive | inactive | inactive | inactive | inactive | inactive | inactive | inactive |  | inactive
7 | CCCCC(CC)CCC(CC(C)C)OS(=O)(=O)O (stereo not given) | inactive | inactive | inactive | inactive |  | inactive | inactive | inactive | inactive |  | inactive | inactive | inactive | inactive | inactive | inactive | inactive | inactive | inactive
8 | CCOC(=O)CC | inactive |  | inactive | inactive |  | inactive | inactive | inactive | inactive | inactive | inactive | inactive | inactive | inactive | inactive | inactive |  | inactive | inactive
9 | CC(=O)SCC(CC(=O)c1ccc(C)cc1)C(=O)O (stereo not given) | inactive | inactive | inactive | inactive | inactive | inactive | inactive | inactive | inactive | inactive | inactive | inactive | inactive | inactive | 27.5 µM (active) | inactive |  |  | 
10 | CCCCOCCCC | inactive | inactive | inactive | inactive | inactive | inactive | inactive | inactive |  | inactive | inactive | inactive | inactive | inactive | inactive | inactive | inactive |  | inactive
11 | C/C(=N\O)c1ccc(OCC(=O)N2CCCCC2)cc1 | inactive | inactive | inactive | inactive |  | inactive | inactive | inactive | inactive | inactive | inactive | inactive | 3.76 µM (active) | inactive | 12.3 µM (active) | inactive |  |  | 4.22 µM (active)
12 | O=S(=O)(O)CC(O)CCl (stereo not given) | inactive | inactive | inactive | inactive | inactive | inactive | inactive | inactive | inactive |  | inactive | inactive | inactive | inactive | inactive | inactive |  | inactive | inactive
13 | CCCCCCCOC(C)=O | inactive | inactive | inactive | inactive | inactive | inactive | inactive | inactive | inactive | inactive | inactive | inactive | inactive | inactive | inactive | inactive | inactive |  | 
14 | C=C(C)C(=O)OCCCC | inactive | inactive | inactive | inactive | inactive | inactive | inactive | inactive | inactive | inactive | inactive | inactive | inactive | inactive | inactive | inactive |  |  | 
15 | CCOC(=O)[C@H](CCc1ccccc1)N[C@H]1CS[C@H](c2cccs2)CN(CC(=O)O)C1=O | inactive | inactive | inactive | inactive | inactive | inactive | inactive | inactive | inactive | inactive | inactive | inactive | inactive | inactive | inactive | inactive | inactive |  | 
16 | CC(O)CCCCn1c(=O)c2c(ncn2C)n(C)c1=O (stereo not given) | inactive | inactive | inactive | inactive | inactive | inactive | inactive | inactive | inactive |  | inactive | inactive | inactive | inactive | inactive | inactive | inactive | inactive | inactive
